Hit rate of the full screen: of about 390,000 compounds, about 760 (0.19%) were called active. Roughly 3% stayed inconclusive and do not appear here. This is one part of a sample in which actives are shown more often than they occur. The call rests on the fitted dose curve; in most records, active means well fitted inhibition curve with a large enough effect; inconclusive means small, poorly fitted or top-dose-only effect; inactive means flat fitted curve, though single readings scatter.
assay: qHTS for Inhibitors of Vif-A3F Interactions: qHTS; details: HeLa A3F-eYFP + Vif (tagged APOBEC3F with the HIV-1 protein that degrades it), YFP fluorescence increase; series mostly up to 46.1 µM; activity, negative = active: at the top concentration; further: nearly all actives have a fitted effect of over 65% in size; on activity, negative = active: % of control where 0% means no effect
Source text: The recent discovery and characterization of host restriction factors, which provide a potent defense to invading retroviruses, has provided new targets for antiviral drug development. APOBEC3G (A3G) and APOBEC3F (A3F) are potent cytidine deaminases that block HIV-1 replication; HIV-1 expresses the Vif protein, which counteracts A3G and A3F by binding to them and inducing their proteasomal degradation. The Vif-A3G and Vif-A3F interactions provide two potential targets for development of small molecules which can interfere with the ability of Vif to degrade A3G or A3F. […] To identify inhibitors that can interfere with Vif mediated degradation of A3G and A3F, we have developed Hela cell lines that stably express A3G or A3F tagged with eYFP at the C-terminal end (A3G-eYFP or A3F-eYFP, respectively) and Vif. In the absence of an inhibitor, Vif induces degradation of A3G-eYFP and A3F-eYFP, and the cells are not fluorescent. In the presence of an inhibitor, it is expected that Vif will be unable to degrade A3G-eYFP and/or A3F-eYFP, resulting in an increase in yellow fluorescence. In this assays Vif A3F was screened against the Molecular Library Small Molecule Repository (MLSMR). NIH Chemical Genomics Center [NCGC] NIH Molecular Libraries Probe Centers Network [MLPCN] MLPCN Grant: MH093245 Assay Submitter (PI): Vinay Pathak, National Cancer Institute
5 uL of 700 cells/well of A3F-YFP cells are dispensed into black, clear bottom plates. The plates are incubated overnight at 37 deg C. 23 nL of compounds are added by pintool. The plates are incubated overnight at 37 deg C and then read on the TTP Acumen (Ex 488/ Em 500-530).
Potency means the concentration at half of the fitted maximal effect.

| Structure (SMILES) | activity, negative = active | Potency |
| --- | --- | --- |
| O=C(Nc1ccc(S(=O)(=O)N2CCC(c3nc4ccccc4s3)CC2)cc1)c1ccccc1F | -10.8% (inactive) |  |
| CCOc1ccc(/C=C(\C#N)c2nc3ccccc3c(=O)[nH]2)cc1OC | -2.28% (inactive) |  |
| Cc1cc(C)nc(-n2nc(C)cc2NC(=O)c2ccc(F)cc2F)n1 |  | 12.6 µM (active) |
| CC(=O)c1ccc(NC(c2ccc(F)cc2)c2nnc(-c3ccccc3)o2)cc1 (stereo not drawn) | -8.82% (inactive) |  |
| CCN(CCCNC(=O)CSc1cc(=O)n(C)c2cc(Cl)ccc12)c1cccc(C)c1 | -6.36% (inactive) |  |
| O=C(C[n+]1ccc2c(c1)nnn2-c1ccccc1)c1ccc(Cl)cc1 | -10.2% (inactive) |  |
| Cc1ccccc1Cn1nc(C)c(NC(=O)c2cc(-c3ccc(F)cc3)on2)c1C | -13.4% (inactive) |  |
| COc1cc(/C=C(\C#N)c2nc3ccccc3[nH]2)ccc1O |  | 12.6 µM (active) |
| Cc1ccc(CNC(=O)c2ccccc2CCc2ccccc2)cc1 | -11% (inactive) |  |
| CCN(Cc1ccccc1)C(=O)c1cn(-c2cccc(OC)c2)c(=O)c2ccccc12 | 5.04% (inactive) |  |
| COc1cccc(/C=N/NC(=O)c2[nH]nc3c2CCc2ccccc2-3)c1O |  | 25.1 µM (active) |
| COc1ccc2c(c1)c(=O)c(S(=O)(=O)c1ccc(F)cc1)cn2CC(=O)Nc1ccc(C)cc1C | -6.93% (inactive) |  |
| O=[N+]([O-])c1cc(S(=O)(=O)Nc2cccc(Cl)c2)ccc1N=Nc1c(O)[nH]c2ccccc12 | -9.21% (inactive) |  |
| CCOCCCNC(=O)c1ccc2nc(CCc3ccccc3)oc2c1 | 1.04% (inactive) |  |
| Cc1ccc(CNC(=O)c2cccc3c2C(=O)c2ccc(N4CCC(C)CC4)cc2S3(=O)=O)cc1 |  | 12.6 µM (active) |
| CCOC(=O)CCCNC(=O)CN1C(=O)NC(CCc2ccccc2)C1=O (stereo not drawn) | -1.81% (inactive) |  |
| CC(C)c1ccc(NC(=O)c2ccc(Cn3nc(N4CCN(c5ccccc5)CC4)ccc3=O)o2)cc1 | 0.981% (inactive) |  |
| Cc1nn(CC(=O)N2CCN(c3cccc(C(F)(F)F)c3)CC2)c(=O)c2cc3sccc3n12 | 5.84% (inactive) |  |
| Cc1ccc2sc(N(Cc3cccnc3)C(=O)C3COc4ccccc4O3)nc2c1C (stereo not drawn) | -6.9% (inactive) |  |
| Cc1ccc(Cc2nc3ccccc3nc2SCC(=O)Nc2cccc(C(F)(F)F)c2)cc1 | -7.16% (inactive) |  |
| Fc1ccc(-n2ncc3c(Nc4ccc(Oc5ccccc5)cc4)ncnc32)cc1 | -29% (inactive) |  |
| CCOc1cc(C(=O)NCCc2csc3nc(-c4ccc(C)cc4)nn23)cc(OCC)c1OCC | 5.51% (inactive) |  |
| CCc1ccc(N2C(=O)CN(S(=O)(=O)CC)CC2(C)C(=O)NC2CCCCC2)cc1 (stereo not drawn) | 2.79% (inactive) |  |
| COc1cc(NC(=O)Cn2c(=O)n(Cc3ccco3)c(=O)c3oc4ccccc4c32)cc(OC)c1 | 0.129% (inactive) |  |
| CCOc1ccccc1C(=O)NCc1ccc2c(c1)CCN2C(=O)c1ccc(F)cc1 | -7.05% (inactive) |  |

| Structure (SMILES) | activity, negative = active | Potency |
| --- | --- | --- |
| CCCOC(=O)c1c(NC(=O)c2cc3nc(-c4ccc(OC)cc4)cc(C(F)(F)F)n3n2)sc2c1CCCC2 | 1.95% (inactive) |  |
| CCOCCCNC(=O)c1c(NC(=O)Cc2coc3ccc(C)cc23)sc2c1CCC2 | -0.611% (inactive) |  |
| S=C(NN=Cc1ccccn1)Nc1ccccn1 |  | 11.2 µM (active) |
| CCOc1ccc2oc(=O)cc(CN3CCN(C(=O)c4ccc(F)cc4)CC3)c2c1 | 8.67% (inactive) |  |
| Cc1ccc(NC(=O)CSc2nc3c([nH]c4ccccc43)c(=O)n2-c2ccccc2)c(C)c1 | -29.3% (inactive) |  |
| O=C(OC12CC3CC(CC(C3)C1)C2)c1ccc(NCc2cc(O)ccc2O)cc1 |  | 22.4 µM (active) |
| CCOC(=O)c1c(S(=O)(=O)N2CCC(C(=O)NCc3ccccc3OC)CC2)c(C)n(C)c1C | 0.785% (inactive) |  |
| CCNC(=O)c1cc2n(n1)CCCN(Cc1ccc(C)cc1)C2=O | -0.301% (inactive) |  |
| CC1=CC(C)(C)Nc2ccc(OC(=O)CN3C(=O)C4CCCCC4C3=O)cc21 (stereo not drawn) |  | 31.6 µM (active) |
| O=C(CCCn1c(=O)c2cccn2c2cccnc21)NCc1ccc(F)cc1 | 0.614% (inactive) |  |
| COc1ccc(-c2nn3c(-c4ccc(OC)cc4)nnc3c3ccccc23)cc1 | 3.72% (inactive) |  |
| CCOc1ccc(NC(=O)c2c(NC(=O)Cc3ccccc3)sc3c2CCCCC3)cc1 | -13.9% (inactive) |  |
| COc1cccc(CNC(=O)C2CCC(CNS(=O)(=O)c3cccs3)CC2)c1 (stereo not drawn) | 3.35% (inactive) |  |
| O=C(NC(=S)N1CCc2ccccc21)c1ccco1 |  | 11.2 µM (active) |
| Cn1c(COc2ccccc2C(C)(C)C)nc2ccccc21 | -7.42% (inactive) |  |
| Cc1cc(C)cc(NS(=O)(=O)c2cc3c(cc2C)NC(=O)CO3)c1 | 3.35% (inactive) |  |
| CCCOc1ccc(-c2cccc(NS(=O)(=O)c3ccccc3)c2)nn1 | 1.12% (inactive) |  |
| CCCCN(CC)CCCNC(=O)c1nn(C)c2c1CS(=O)(=O)c1ccccc1-2 | -0.187% (inactive) |  |
| CC1Cn2c(nnc2-c2cccs2)S1 (stereo not drawn) | -0.767% (inactive) |  |
| CNC(=S)N/N=C/c1ccc(N2CCOCC2)s1 |  | 1.12 µM (active) |
| Cc1cccc(NC(=O)Cn2nc(-c3ccc(Cl)cc3)c3ccccc3c2=O)c1 | -26.3% (inactive) |  |
| CC(=O)N/C(=N/c1nc(C)cc(C)n1)Nc1ccc(F)cc1F | -7.66% (inactive) |  |
| Cc1nn2c(=O)cc(COC(=O)CNC(=O)c3ccc(F)cc3)nc2s1 | -4.52% (inactive) |  |
| CC(C)c1ccc(NC(=O)Cn2nnc(C(=O)NCCc3ccccc3)c2N)cc1 | -1.66% (inactive) |  |
| CCN(CC)C(=O)CSC(Nc1cccc(F)c1)=C(C#N)C#N |  | 10 µM (active) |

| Structure (SMILES) | activity, negative = active | Potency |
| --- | --- | --- |
| Cc1cccn2c(=O)c(C(=O)NC(C)c3ccccc3)cnc12 (stereo not drawn) | -2.37% (inactive) |  |
| N#Cc1nc(/C=C/c2ccc(F)cc2)oc1NCc1ccc(F)cc1 | 3.52% (inactive) |  |
| Cc1ncc(CO)c(/C=N/NC(=O)c2cccc(S(=O)(=O)N3CCCC3)c2)c1O | 5.89% (inactive) |  |
| COc1cc(NS(=O)(=O)c2cccs2)cc(OC)c1 | -5.81% (inactive) |  |
| CCOC(=O)c1c(N)n(-c2cccc(C)c2C)c2nc3ccccc3nc12 | 3.14% (inactive) |  |
| COc1cc(CN(C(=O)c2ccccc2Br)c2ccccn2)cc(OC)c1OC | 0.907% (inactive) |  |
| COc1ccccc1NC(=O)c1oc2ccccc2c1NC(=O)C(C)C | -14.6% (inactive) |  |
| COc1ccccc1NC(=O)CN1C(=O)c2ccccc2Sc2ccc(C(=O)N3CCCC3)cc21 | -7.22% (inactive) |  |
| CC(=O)c1cccc(NC(=O)C2CCCN(S(=O)(=O)c3cccc4nonc34)C2)c1 (stereo not drawn) |  | 31.6 µM (active) |
| COc1ccc(Cl)cc1NC(=O)c1sc2nc3c(cc2c1N)CN(C)CC3 | -23.7% (inactive) |  |
| COc1ccc(NC(=O)c2cnc(Nc3ccc(C)c(Cl)c3)c3ccccc23)cc1OC | 1.11% (inactive) |  |
| Fc1ccc(CNc2nc3ccccc3n3nnnc23)cc1 |  | 7.94 µM (active) |
| CC1CCC(N2CC(=O)N(CCC3=CCCCC3)C(c3ccc(F)cc3)C2=O)CC1 (stereo not drawn) | 9.13% (inactive) |  |
| COC(=O)c1c(NC(=O)c2cc(=O)c3c(C)cc(C)cc3o2)sc2c1CCCC2 | -0.264% (inactive) |  |
| CCC(=O)N1CCc2cc(S(=O)(=O)NC(Cc3ccccc3)C(=O)NCc3ccccc3)ccc21 (stereo not drawn) | -2.71% (inactive) |  |
| COc1cccc(CNC(=O)c2cc(=O)[nH]c3ccc(S(=O)(=O)N4CCCCC4)cc23)c1 | 1.76% (inactive) |  |
| CSc1ccc(C2c3c(oc4ccccc4c3=O)C(=O)N2CCCN2CCOCC2)cc1 (stereo not drawn) | 8.49% (inactive) |  |
| Cc1ccc(CSc2nc3cccnc3n2Cc2ccc(C(=O)NC3CC3)cc2)cc1 | -1.49% (inactive) |  |
| Cc1ccccc1NC(=O)COc1cccc2c1CCNC2=O | -9.72% (inactive) |  |
| O=S(=O)(c1ccc(C2CCCCC2)cc1)N1CCN(c2ccc(Cl)c(Cl)c2)CC1 | -4.98% (inactive) |  |
| Cc1ccc(NC2=C(c3ccc(C(F)(F)F)cc3)C(=O)c3ccccc32)cc1F | -3.21% (inactive) |  |
| Cc1ccc(N2CC(C(=O)Nc3ccc(N(C)C)cc3)CC2=O)cc1Cl (stereo not drawn) | -7% (inactive) |  |
| CCN(CC)C(=O)CSc1nc2cc3c(cc2c(=O)n1CCCC(=O)NCc1ccc2c(c1)OCO2)OCO3 | -6.97% (inactive) |  |
| CCCCOc1ccc(C(=O)N2CC(=O)Nc3ccc(Br)cc3C2c2ccc(F)cc2)cc1 (stereo not drawn) | -3.28% (inactive) |  |
| COc1ccc(-c2cn3c(n2)sc2cc(C(=O)Nc4ccc(F)cc4)ccc23)cc1 | 0.115% (inactive) |  |

| Structure (SMILES) | activity, negative = active | Potency |
| --- | --- | --- |
| Cc1cccc(Cn2c(SCc3ccc(C(=O)N4CCC(C)CC4)cc3)nc3ccncc32)c1 | -1.49% (inactive) |  |
| O=C(Cc1nc2ccccc2[nH]c1=O)c1ccc(Cl)cc1 |  | 12.6 µM (active) |
| CCOC(=O)C(Cc1ccccc1)NC(=O)CCc1c(C)nc2c(c(C)nn2-c2ccc(C)c(C)c2)c1C (stereo not drawn) | -9.62% (inactive) |  |
| COc1ccc(C2CC(c3cccs3)=Nc3ccccc3S2)cc1OC (stereo not drawn) | -5.58% (inactive) |  |
| COc1ccccc1Nc1nc(N)nc(N)c1S(=O)(=O)c1ccccc1 | 6.16% (inactive) |  |
| COC(=O)c1ccccc1NC(=O)Cn1c(=O)cc(C)c2c(C)nn(-c3cccc(Cl)c3C)c21 | -10.3% (inactive) |  |
| COc1ccc(-c2nc3cnccn3c2NC(C)(C)CC(C)(C)C)cc1O | 5.18% (inactive) |  |
| Cc1cc(NC(=O)CN2C(=O)NC(CCc3ccccc3)C2=O)no1 (stereo not drawn) | -0.801% (inactive) |  |
| O=C(Cc1ccc(Cl)cc1)Nc1ccc2nn(-c3ccc(Cl)cc3)nc2c1 | 2.37% (inactive) |  |
| C=CCNC(=S)N/N=C/c1ccc(C)s1 | -16.6% (inactive) |  |
| CCOc1ccc(CNC(=O)C2CCCN(S(=O)(=O)N(CC)c3ccc(OCC)cc3)C2)cc1 (stereo not drawn) | 0.581% (inactive) |  |
| CCCS(=O)(=O)c1ncc(Cl)c(C(=O)Nc2scc(-c3ccccc3)c2C(=O)OCC)n1 | 1.36% (inactive) |  |
| CCCCOC(=O)/C(C#N)=C/c1ccc(-c2cccc(C(F)(F)F)c2)o1 | 0.984% (inactive) |  |
| CCCCOc1ccc(NC(=O)c2cc3c(n(-c4ccc(Cl)cc4)c2=O)CCCC3=O)cc1 | -0.38% (inactive) |  |
| CCc1nnc(SCc2c(F)cccc2Cl)c2cc3sccc3n12 | 10.3% (inactive) |  |
| CCc1cnc2c(c1SCC(=O)c1ccccc1)c(=O)n(C)c(=O)n2C | 4.8% (inactive) |  |
| CCCN(CCC)c1c([N+](=O)[O-])c(=O)oc2ccccc12 | -4.57% (inactive) |  |
| CCOc1ccc2nc(N3CCC(C(=O)Nc4cc(C)ccc4C)CC3)sc2c1 | -11.1% (inactive) |  |
| Cc1oc2ncn(CC(C)C)c(=O)c2c1C(=O)N1CCN(c2ccccc2F)CC1 | -10.2% (inactive) |  |
| Cn1c(=O)c2c(SCC(=O)NCC3CCCO3)nc(-c3ccccc3F)nc2n(C)c1=O (stereo not drawn) | -5.96% (inactive) |  |
| NNC(=O)c1oc2nc(-c3ccccc3)cc(-c3ccco3)c2c1N |  | 11.2 µM (active) |
| O=C1CCCc2cc(S(=O)(=O)N3CCCC(C(=O)NCc4ccccc4)C3)ccc2N1 (stereo not drawn) | -3.24% (inactive) |  |
| CCCCn1c(=O)c2oc3ccccc3c2n(CC(=O)Nc2ccccc2OC)c1=O | -15.2% (inactive) |  |

Reference: PubChem BioAssay AID602313 (National Center for Advancing Translational Sciences (NCATS), 2012)
